A short description of assay [1]: PMA/ionomycin-induced NF-kB reporter inhibitors, Jurkat retest, confirmation, T-cell NF-kB inhibitor project, cell-based, luminescence, single concentration (AID 435020).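 Further: plate controls were PMA/ionomycin stimulated DMSO wells for no effect and unstimulated DMSO wells for full effect.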 The following applies: Jurkat NF-kB luciferase, 16 h, at 4 µM, stronger effect = higher value.
The target in assay [2] is Protein Mdm4 (Homo sapiens) + E3 ubiquitin-protein ligase Mdm2 (Homo sapiens) (UniProt O15151+Q00987). The assay is described as follows: retested Mdm2-MdmX interaction blockers, confirmation, cell-based, luminescence, single concentration, set 2 (AID 504601;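 active means mean inhibition of the luminescence signal across two replicates at or above 26 percent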). The following applies: SaOS-2 split-luciferase Mdm2/MdmX complementation, at 8 µM, stronger effect = higher value.
Assay [3] can be described thus: HIF-2a reporter inhibitor retest, confirmation, luminescence, 786-0 RCC cells (AID 651580;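 active means mean inhibition across four replicates of at least 40 percent at the single tested concentration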). The following applies: HIF-2a luciferase reporter luminescence, overnight, at 18.8 µM, stronger effect = higher value.
Assay [4] is described as follows: HIF-1a luciferase reporter signal reduction – MiaPaCa-2 cells, single concentration, counter-screen for HIF-2a inhibitor project, confirmation (AID 651589;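 active means mean inhibition of the reporter signal across four replicates at the single tested dose of 50% or more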). The following applies: MiaPaCa-2 HIF-1a luciferase reporter, desferoxamine, overnight; at 18.8 µM; stronger effect = higher value. For orientation: In a reporter assay the amount or activity of a reporter protein is the signal.

A short description of assay [5]: activators of apoptotic CHOP UPR arm, confirmation, cell-based, CHO-CHOP luciferase reporter, single concentration (AID 463112; in the data active means activation above about 33%;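 further: 0% = DMSO wells and 100% = tunicamycin 10 µg/mL wells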). Particulars: CHO-CHOP cells, CHOP-luciferase reporter luminescence; at 10 µM; stronger effect = higher value; percent of tunicamycin response, DMSO as zero.
Assay [6] can be described thus: inhibitors of PAF-induced NF-kB signaling, retest, confirmation, cell-based, GFP fluorescence, single concentration (AID 602472; in the data active means inhibition above about 40%;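 further: stimulus PAF is a Pseudomonas aeruginosa filtrate and not platelet activating factor; plate controls were DMSO wells with stimulus for no effect and unstimulated DMSO wells for full effect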). Particulars: KKLEB CF airway cells, overnight, at 5 µM, stronger effect = higher value.
Assay [7] in a line: inhibitors of PAF-induced NFkB signaling in CF airway cells, dose response, cell-based, uHTS hits, panel, cytotoxicity readout (AID 624344). Particulars: CF bronchial epithelial cells, PAF-induced NFkB reporter inhibition, with PAF, run 1; at 79 µM (top of the series) unless noted.
Assay in assay [8]: as above
The following applies: CF bronchial epithelial cells, PAF-induced NFkB reporter inhibition, with PAF, run 2; at 79 µM (top of the series) unless noted.

For assay [9], the target named is Tumor necrosis factor receptor superfamily member 10B (Homo sapiens) (UniProt O14763). The assay is described as follows: caspase-8 TRAIL sensitization, hit retest, confirmation, cell-based, NB7+caspase-8, with/without TRAIL, luminescence panel (AID 651596; in the data active means activity above about 50%). The following applies: NB7 neuroblastoma + caspase-8, TRAIL sensitization, luminescence viability, with TRAIL, mean of runs, at 10 µM, stronger effect = higher value.

Assay in assay [10]: as above
Particulars: NB7 neuroblastoma + caspase-8, without TRAIL, luminescence viability, without TRAIL, mean of runs, at 10 µM.

A short description of assay [11]: Apaf-1 inhibitors, single-dose retest, confirmation, biochemical, fluorescence, DEVD-Rh110, 20 µM (AID 504614;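 active means mean inhibition of at least 40% at 20 µM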;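 further: plate controls were DMSO wells for no effect and DEVD-CHO caspase inhibitor control wells for full effect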). The following applies: reconstituted apoptosome, caspase-3 DEVD-Rh110 fluorescence; at 20 µM; stronger effect = higher value.
A short description of assay [12]: Rh110 fluorescence interference by putative Apaf-1 inhibitors, confirmation, artefact control for Apaf-1 inhibitor project, biochemical, 20 µM (AID 504615;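 active means signal rise of 40% or more at 20 µM, treated as a fluorescence artifact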). Particulars: quenched caspase reaction, at 20 µM, stronger effect = higher value.
Assay [13] is described as follows: Peg3 promoter reporter inhibitors, retest, confirmation, cell-based, HeLa, luciferase reporter, single concentration (AID 602417;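 active means at 20 µM dose, 40% or more inhibition averaged across four replicates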). The following applies: HeLa PEG-Prom luciferase reporter, luminescence, overnight; at 20 µM; stronger effect = higher value.
Assay [14] addresses PEG-3 (UniProt Q6IN02). Nature of the assay: Peg3 promoter luciferase inhibitors, potency, dose response, cell-based, HeLa, CREF/GAPDH counter-screen panel (AID 624167). Particulars: CREF/GAPDH counter-screens; HeLa PEG-Prom luciferase reporter, overnight, run 1, dose range 1, at 100 µM (top of the series) unless noted. (A counterscreen serves to expose hits that act by an unwanted route or on another target.)

The target of assay [15] is PEG-3 (UniProt Q6IN02). The description is as above. The following applies: CREF/GAPDH counter-screens; HeLa PEG-Prom luciferase reporter, overnight, run 2, dose range 1, at 100 µM (top of the series) unless noted.
Assay [16] has as its system Rat fibroblasts (CREF). The assay is described as above. Particulars: CREF/GAPDH counter-screens; run 1, dose range 1, at 100 µM (top of the series).
Assay [17] relates to Rat fibroblasts (CREF). Described as above. The following applies: CREF/GAPDH counter-screens; run 2, dose range 1, at 100 µM (top of the series).
Assay [18] has as its target Sentrin-specific protease 8 (Homo sapiens) (UniProt Q96LD8). The assay is described as follows: SENP8 protease inhibitors, retest, confirmation, biochemical, luminescence, single concentration (AID 488912;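 active means mean inhibition across replicates above about 50%, limit read from the data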). The following applies: Recombinant SENP8, Z-RLRGG-aminoluciferin luminescence, 60 min; at 12.5 µM; stronger effect = higher value.
Assay [19] addresses Sentrin-specific protease 6 (Homo sapiens) (UniProt Q9GZR1). The assay is described as follows: SENP6 protease inhibitors, confirmation, biochemical, luminescence, single concentration (AID 488915;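 active means mean inhibition above about 50% in the one-dose retest, limit read from the data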). Particulars: recombinant SENP6, Z-RLRGG-aminoluciferin luminescence; at 12.5 µM; stronger effect = higher value.
The target of assay [20] is Sentrin-specific protease 7 (Homo sapiens) (UniProt Q9BQF6). Nature of the assay: SENP7 protease inhibitors, retest, confirmation, biochemical, luminescence, single concentration (AID 488917;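 active means mean inhibition above about 50% in the one-dose retest, limit read from the data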). Particulars: recombinant SENP7, Z-RLRGG-aminoluciferin luminescence, 40 min; at 12.5 µM; stronger effect = higher value.
The target in a further assay is Caspase-3 (Homo sapiens) (UniProt P42574). Nature of the assay: caspase-3 protease inhibitors, confirmation, selectivity assay for SENP inhibitor project, biochemical, single concentration (AID 488918;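 active means mean inhibition above about 50%, limit read from the data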;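 further: plate controls were enzyme with DMSO for no effect and wells without caspase-3 for full effect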). Particulars: purified caspase-3, Z-DEVD-aminoluciferin luminescence, 60 min; at 12.5 µM; stronger effect = higher value.
Assay [21] can be described thus: luciferase luminescence interference by compounds, confirmation, artefact control for SENP inhibitor project, biochemical, single concentration, SENP8 reaction pre-completed (AID 488919;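 active means mean inhibition above about 50% when retested at one dose, limit read from the data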;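 further: plate controls were DMSO wells with completed reaction for no effect and substrate without enzyme for full effect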). The following applies: Pre-incubated SENP8/Z-RLRGG-aminoluciferin, at 12.5 µM, stronger effect = higher value.
The target of assay [22] is 72 kDa type IV collagenase (Homo sapiens) (UniProt P08253). Nature of the assay: MMP-2 protease inhibition counter-screen, confirmation, counter-screen for CSN deneddylation inhibitor project, biochemical, fluorescence, single concentration (AID 720655;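 active means corrected plate-normalized z-score of 5 or more, or -5 or less, or inhibition of 15% or more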;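 further: plate controls were DMSO wells with enzyme for no effect and buffer wells lacking MMP-2 for full effect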). The following applies: recombinant MMP-2, FRET substrate fluorescence, 60 min; at 16.6 µM.
Another assay addresses Prothrombin (Bos taurus) (UniProt P00735). Nature of the assay: bovine thrombin inhibition counter-screen, confirmation, counter-screen for CSN deneddylation inhibitor project, biochemical, fluorescence polarization, single concentration (AID 720656;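 active means inhibition at or above a set limit, with a fluorescence interference ratio between 0.5 and a set maximum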). Particulars: bovine thrombin cleavage of Ub4-pepOG, at 16.6 µM, stronger effect = higher value.
The target in assay [23] is Carboxy-terminal domain RNA polymerase II polypeptide A small phosphatase 1 (Homo sapiens) (UniProt Q9GZU7). The assay is described as follows: Scp-1 binding by thermal shift, confirmation, orthogonal assay for Scp-1 inhibitor project, biophysical, differential scanning fluorimetry (AID 540329;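 active means substances whose mean melting-temperature shift, as a percentage of the reference inhibitor's shift, reaches about 5.3%, limit read from the data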;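 further: 0% = Tm of DMSO wells and 100% = Tm with sodium orthovanadate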). Particulars: Recombinant SCP1, Sypro Orange thermal shift Tm; at 40 µM; stronger effect = higher value.

The values that follow come from PubChem BioAssay.

The other results are listed elsewhere or left out. Activity calls are given as the source filed them.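 How the source made its calls, unless noted: active means inhibition reaching about 45% at 4 µM in either replicate (limit read from the data); inactive means the rest.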

Chain of Protein Mdm4 (Homo sapiens) + E3 ubiquitin-protein ligase Mdm2 (Homo sapiens) (O15151 whole entry, looked up): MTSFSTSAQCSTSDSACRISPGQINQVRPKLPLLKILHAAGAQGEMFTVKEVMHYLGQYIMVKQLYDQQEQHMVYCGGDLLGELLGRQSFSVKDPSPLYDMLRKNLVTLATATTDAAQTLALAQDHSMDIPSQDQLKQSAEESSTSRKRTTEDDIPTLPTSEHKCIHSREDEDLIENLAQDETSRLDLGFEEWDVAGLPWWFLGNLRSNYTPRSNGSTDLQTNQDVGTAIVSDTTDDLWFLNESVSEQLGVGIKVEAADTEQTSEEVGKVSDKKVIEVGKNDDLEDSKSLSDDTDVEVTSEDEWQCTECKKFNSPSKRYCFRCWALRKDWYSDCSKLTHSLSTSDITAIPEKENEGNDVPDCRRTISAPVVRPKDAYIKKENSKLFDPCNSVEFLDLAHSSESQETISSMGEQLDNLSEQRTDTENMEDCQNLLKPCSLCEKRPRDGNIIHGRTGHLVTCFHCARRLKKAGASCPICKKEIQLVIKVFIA
Chain of Protein Mdm4 (Homo sapiens) + E3 ubiquitin-protein ligase Mdm2 (Homo sapiens) (Q00987 whole entry, looked up): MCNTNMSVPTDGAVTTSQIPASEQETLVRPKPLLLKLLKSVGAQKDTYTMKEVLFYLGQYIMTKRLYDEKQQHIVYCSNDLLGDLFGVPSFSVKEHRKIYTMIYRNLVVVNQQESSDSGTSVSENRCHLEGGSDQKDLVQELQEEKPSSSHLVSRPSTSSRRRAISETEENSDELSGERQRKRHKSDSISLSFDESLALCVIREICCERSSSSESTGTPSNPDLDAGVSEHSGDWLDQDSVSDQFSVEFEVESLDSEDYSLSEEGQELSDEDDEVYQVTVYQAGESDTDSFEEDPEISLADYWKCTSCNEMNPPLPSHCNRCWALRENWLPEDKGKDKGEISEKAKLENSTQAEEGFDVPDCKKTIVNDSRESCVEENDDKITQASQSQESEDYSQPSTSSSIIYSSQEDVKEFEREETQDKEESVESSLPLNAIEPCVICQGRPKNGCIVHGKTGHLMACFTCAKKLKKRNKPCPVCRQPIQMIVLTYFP
Chain of PEG-3 (Q6IN02 whole entry, looked up): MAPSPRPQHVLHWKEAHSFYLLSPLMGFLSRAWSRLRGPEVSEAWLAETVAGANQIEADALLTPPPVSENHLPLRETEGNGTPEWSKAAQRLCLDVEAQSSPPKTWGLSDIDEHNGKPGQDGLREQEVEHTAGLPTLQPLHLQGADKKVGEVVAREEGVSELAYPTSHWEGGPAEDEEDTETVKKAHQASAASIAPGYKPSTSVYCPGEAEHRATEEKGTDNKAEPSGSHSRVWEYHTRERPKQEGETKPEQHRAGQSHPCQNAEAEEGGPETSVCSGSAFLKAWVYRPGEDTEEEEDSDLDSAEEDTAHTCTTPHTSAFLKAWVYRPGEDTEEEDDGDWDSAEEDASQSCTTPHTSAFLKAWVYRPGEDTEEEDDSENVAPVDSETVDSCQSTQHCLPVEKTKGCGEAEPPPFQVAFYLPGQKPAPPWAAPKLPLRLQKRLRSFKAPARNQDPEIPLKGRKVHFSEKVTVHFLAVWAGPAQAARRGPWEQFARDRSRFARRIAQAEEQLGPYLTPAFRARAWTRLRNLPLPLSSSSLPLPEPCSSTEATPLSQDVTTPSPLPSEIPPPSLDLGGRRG
Chain of Tumor necrosis factor receptor superfamily member 10B (Homo sapiens) (O14763 whole entry, looked up): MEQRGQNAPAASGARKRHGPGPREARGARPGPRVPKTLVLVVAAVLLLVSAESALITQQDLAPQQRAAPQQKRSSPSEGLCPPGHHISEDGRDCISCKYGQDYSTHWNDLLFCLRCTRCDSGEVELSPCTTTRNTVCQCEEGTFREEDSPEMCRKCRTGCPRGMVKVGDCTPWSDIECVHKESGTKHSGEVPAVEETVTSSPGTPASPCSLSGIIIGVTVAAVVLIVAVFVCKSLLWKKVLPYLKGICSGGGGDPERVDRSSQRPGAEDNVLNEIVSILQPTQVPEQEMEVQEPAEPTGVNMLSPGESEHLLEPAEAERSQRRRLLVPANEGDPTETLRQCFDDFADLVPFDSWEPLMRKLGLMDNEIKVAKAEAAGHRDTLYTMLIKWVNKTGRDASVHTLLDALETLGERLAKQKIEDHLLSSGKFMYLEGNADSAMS
Chain of Caspase-3 (Homo sapiens) (P42574 28-227 limits assumed): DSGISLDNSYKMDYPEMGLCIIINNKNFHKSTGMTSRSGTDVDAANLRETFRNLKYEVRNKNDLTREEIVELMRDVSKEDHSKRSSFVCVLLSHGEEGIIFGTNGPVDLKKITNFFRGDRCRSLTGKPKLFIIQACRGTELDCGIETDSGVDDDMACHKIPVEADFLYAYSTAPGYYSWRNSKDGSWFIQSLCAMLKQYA
Chain of Sentrin-specific protease 8 (Homo sapiens) (Q96LD8 whole entry, looked up): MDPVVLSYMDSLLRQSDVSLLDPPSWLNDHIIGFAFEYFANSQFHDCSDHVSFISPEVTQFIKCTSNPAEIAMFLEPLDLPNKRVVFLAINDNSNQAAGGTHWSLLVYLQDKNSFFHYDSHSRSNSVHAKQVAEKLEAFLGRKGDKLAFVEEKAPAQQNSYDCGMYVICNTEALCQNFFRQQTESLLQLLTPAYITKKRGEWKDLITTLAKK
Chain of Sentrin-specific protease 6 (Homo sapiens) (Q9GZR1 628-1112 limits assumed): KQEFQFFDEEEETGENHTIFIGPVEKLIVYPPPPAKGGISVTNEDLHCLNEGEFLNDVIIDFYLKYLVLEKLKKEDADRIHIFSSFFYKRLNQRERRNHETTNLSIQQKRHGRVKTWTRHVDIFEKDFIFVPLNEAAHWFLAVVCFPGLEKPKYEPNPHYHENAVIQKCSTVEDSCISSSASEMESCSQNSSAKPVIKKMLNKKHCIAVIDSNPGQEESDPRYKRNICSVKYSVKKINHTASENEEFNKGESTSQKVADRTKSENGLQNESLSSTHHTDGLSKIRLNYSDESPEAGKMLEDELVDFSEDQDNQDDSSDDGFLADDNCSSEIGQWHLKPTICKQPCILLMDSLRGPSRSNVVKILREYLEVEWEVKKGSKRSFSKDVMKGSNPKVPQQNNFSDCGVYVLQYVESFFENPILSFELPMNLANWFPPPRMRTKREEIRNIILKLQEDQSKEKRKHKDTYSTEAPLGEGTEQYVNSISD
Chain of Sentrin-specific protease 7 (Homo sapiens) (Q9BQF6 706-1050 limits assumed): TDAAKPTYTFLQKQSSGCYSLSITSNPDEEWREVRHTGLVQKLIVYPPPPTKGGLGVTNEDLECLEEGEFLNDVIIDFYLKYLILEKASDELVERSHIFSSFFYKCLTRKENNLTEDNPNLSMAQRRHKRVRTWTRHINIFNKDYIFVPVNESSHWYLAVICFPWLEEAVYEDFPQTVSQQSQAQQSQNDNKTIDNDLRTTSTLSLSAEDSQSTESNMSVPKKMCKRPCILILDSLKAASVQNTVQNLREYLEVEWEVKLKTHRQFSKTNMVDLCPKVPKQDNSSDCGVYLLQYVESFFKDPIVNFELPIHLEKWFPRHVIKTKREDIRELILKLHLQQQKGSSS
Chain of Prothrombin (Bos taurus) (P00735 whole entry, looked up, the tested form may be a part): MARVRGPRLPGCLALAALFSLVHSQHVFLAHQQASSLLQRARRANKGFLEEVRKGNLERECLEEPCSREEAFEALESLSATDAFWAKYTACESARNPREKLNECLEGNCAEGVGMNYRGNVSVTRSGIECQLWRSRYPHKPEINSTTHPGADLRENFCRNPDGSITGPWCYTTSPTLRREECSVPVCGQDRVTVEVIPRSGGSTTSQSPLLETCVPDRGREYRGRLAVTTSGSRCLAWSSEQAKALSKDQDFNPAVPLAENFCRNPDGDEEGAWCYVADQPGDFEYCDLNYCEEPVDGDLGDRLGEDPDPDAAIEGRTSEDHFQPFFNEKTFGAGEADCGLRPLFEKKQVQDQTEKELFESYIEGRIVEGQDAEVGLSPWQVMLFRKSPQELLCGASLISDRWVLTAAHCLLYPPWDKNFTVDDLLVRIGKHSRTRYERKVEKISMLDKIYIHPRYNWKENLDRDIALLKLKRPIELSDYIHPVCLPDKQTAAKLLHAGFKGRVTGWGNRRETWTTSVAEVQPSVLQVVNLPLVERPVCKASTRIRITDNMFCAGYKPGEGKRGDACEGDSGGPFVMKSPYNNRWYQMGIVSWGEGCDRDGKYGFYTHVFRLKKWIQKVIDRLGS
Chain of 72 kDa type IV collagenase (Homo sapiens) (P08253 whole entry, looked up): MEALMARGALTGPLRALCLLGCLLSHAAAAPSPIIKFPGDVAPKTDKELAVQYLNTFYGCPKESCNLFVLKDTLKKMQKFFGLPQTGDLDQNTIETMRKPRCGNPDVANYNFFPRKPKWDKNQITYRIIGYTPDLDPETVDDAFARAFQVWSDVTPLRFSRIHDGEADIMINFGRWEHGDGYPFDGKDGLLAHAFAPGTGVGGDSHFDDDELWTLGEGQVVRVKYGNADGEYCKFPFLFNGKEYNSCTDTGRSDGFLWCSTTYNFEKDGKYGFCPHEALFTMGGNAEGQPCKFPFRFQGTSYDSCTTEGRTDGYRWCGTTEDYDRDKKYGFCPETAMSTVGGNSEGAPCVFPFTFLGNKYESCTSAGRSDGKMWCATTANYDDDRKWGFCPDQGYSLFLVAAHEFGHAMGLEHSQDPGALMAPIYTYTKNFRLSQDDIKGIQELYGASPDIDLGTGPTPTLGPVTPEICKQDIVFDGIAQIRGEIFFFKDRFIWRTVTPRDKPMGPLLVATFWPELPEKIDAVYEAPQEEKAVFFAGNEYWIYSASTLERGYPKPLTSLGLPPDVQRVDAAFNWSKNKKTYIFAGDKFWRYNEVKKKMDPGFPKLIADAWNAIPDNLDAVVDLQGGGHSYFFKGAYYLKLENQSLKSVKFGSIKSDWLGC
Chain of Carboxy-terminal domain RNA polymerase II polypeptide A small phosphatase 1 (Homo sapiens) (Q9GZU7 76-261 limits assumed): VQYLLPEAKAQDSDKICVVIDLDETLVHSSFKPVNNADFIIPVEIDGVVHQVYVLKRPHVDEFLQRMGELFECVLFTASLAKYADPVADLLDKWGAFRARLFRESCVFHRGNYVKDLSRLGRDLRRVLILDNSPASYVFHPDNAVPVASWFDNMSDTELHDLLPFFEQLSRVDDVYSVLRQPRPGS

Take `C=C(C)C(=O)O[C@H]1C/C(C)=C\C(=O)/C=C(\C)[C@H](O)[C@@H]2OC(=O)C(=C)[C@@H]21`: the inhibition – broadly, the drop in the measured response relative to a control, in per cent – is 34.6% (inactive) in [1], 103% (active) in assay [2], 61.8% (active) in assay [3] and 108% (active) in assay [4].

On to `Cc1ccc(Oc2nc(-c3ccccn3)nc3ccccc23)cc1`, for which the activation in assay [5] is 1.5% (inactive).

In the case of `COc1ccc2cc1Oc1ccc(cc1)C[C@H]1c3cc(c(OC)cc3CCN1C)Oc1c(O)c(OC)cc3c1[C@H](C2)N(C)CC3`, the inhibition in [1] is 16.9% (inactive); in [2], 104% (active).

On to `CCCCCC(=O)Nc1ccc(C(=O)N/N=C/c2ccc([N+](=O)[O-])cc2)cc1`, for which the activation in [5] is 79% (active).

Consider `COc1ccccc1-n1nnnc1S(=O)(=O)Cc1ccc(Cl)cc1`, for which the inhibition is 26.5% (inactive) in assay [1]; 103% (active) in assay [2]; 99.1% (active) in assay [6]; 70.5% (active) in assay [3]; 102% (active) in assay [4]; 110% in [7]. In addition, in assay [8], the inhibition came to 104%.

`COc1ccccc1/C=N\Nc1cc(C)nc(-n2nc(C)cc2C)n1`: in assay [5], the activation is 38% (active).

As for `NC(=O)c1c(NC(=O)c2ccccc2)sc2c1CCCC2`, the inhibition in [1] was -110% (inactive). Also, the activity was 51.6% in assay [9] and 58% in assay [10].

As to `CCOc1ccc(N2C(=O)CC(N(O)c3ccccc3)C2=O)cc1` (stereo not drawn), the activation in [5] was 186% (active).

Consider `CCOc1[nH]n(-c2ccc(Cl)cc2)c(=O)c1C=Nc1ccc(O)cc1`, for which the inhibition is 6% (inactive) in assay [1] and 14.8% (inactive) in assay [11]. Moreover, the activation (fluorescence interference) in [12] is 5.36% (inactive).

For the compound `OCCCNc1nccc(-c2cc(Nc3cccc(Cl)c3)ncn2)n1`, the inhibition in assay [1] was 97% (active); in assay [2], 102% (active); in assay [13], 97.6% (active); with PEG-3 [14], 94%; with PEG-3 [15] it was 97.4%; in the assay with Rat fibroblasts (CREF) [16], 14.7%. The inhibition with Rat fibroblasts (CREF) [17] came to 62.3%.

As to `Cc1cccc(/C(N)=N/OC(=O)c2ccccc2Cl)c1`, the inhibition in assay [1] was -97.8% (inactive); in assay [18], 97.7% (active); in assay [19] it was 98.9% (active); in [20], 102% (active); in the assay with Caspase-3 (Homo sapiens), 97.2% (active); in assay [21] it was 96.8% (active). The activity was 77.6% in assay [9] and 84.8% in [10].

On to `Cc1c(NC(=O)CSc2cccc3cccnc23)c(=O)n(-c2ccccc2)n1C`, for which the activation in [5] was 123% (active).

As to `CC(C)(C)c1ccc(Oc2ccc(N)cc2)cc1`, the inhibition in assay [1] was 11.6% (inactive); in [13], 86.3% (active); with PEG-3 [14] it was 99.3%; with PEG-3 [15], 99.2%; with Rat fibroblasts (CREF) [16], 60.1%; in the assay on Rat fibroblasts (CREF) [17] it was 83.1%.

Regarding `Cn1ccc(=Nc2ccc(NC(=O)c3ccc(N=c4ccn(C)c5ccc([N+](=O)[O-])cc45)cc3)cc2)cc1`, the inhibition in assay [1] was -15.3% (inactive); in [22], 61.8% (active); with Prothrombin (Bos taurus), -10.3% (inactive).

For `O=C(Nc1nc2ccccc2s1)c1ccc2c(c1)OCO2`, the inhibition in assay [1] is -106% (inactive); in [18], 66% (active); in assay [19], 95.1% (active); in [20] it was 97.4% (active); in the assay with Caspase-3 (Homo sapiens), 84.8% (active); in [21] it was 18.6% (inactive). Further, the activity in assay [9] was found to be 78.8%; in assay [10], 76.8%.

As to `Cc1cc(C(=O)OCC(=O)NCc2ccco2)c(C)n1-c1ccccc1`, the inhibition in [1] was 6.4% (inactive). For the same compound, in [23], the thermal shift relative to vanadate control was -3.06% (inactive).
